The sample as a whole holds a higher share of hits than the screen did.
TCR activator: activators of T cell receptors; 330,000 tested, under 10 active; AID 504894; primary human leukocytes, anti-CD3, IL-2 HTRF, 48 h; Potency, µM (titrated, usually from 9.22 µM), without a hit: at the highest dose activation of IL-2 secretion, usual class: activators; also: % of control where 0% means no effect
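IL-2 release read by HTRF sandwich (Eu cryptate donor, d2 acceptor, 665 nm emission) after 48 hr exposure of primary human leukocytes to compound together with anti-CD3 beads in the absence of co-stimulatory signals.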
RXFP1 antagonist: antagonists of human relaxin receptor RXFP1 | Q9HBX9 | HEK293-RXFP1, relaxin-stimulated cAMP HTRF, 30 min; active compounds read low | activity change, negative = inhibition, % at 57.5 µM | 350,000 tested, 0.59% active;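 active = activity change of -60% or lower, but not beyond a set lower limit; inconclusive = change between -60% and -40%, or beyond the set limit; inactive = change above -40%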; also: % is scaled to controls: 0 for no effect and ±100 for the full control effect
PTHR1 ag: activates the human parathyroid hormone receptor PTHR1 | Q03431 | HEK293 GP2 PTHR1 cells, GloSensor cAMP luminescence, 1 h | Potency, µM (series often up to 115 µM), inactives show at the top dose activation, usual class: activators | 410,000 tested, 0.075% active; also: potency is read from the fitted curve at half-maximal effect; nearly all actives have a fitted effect of over 55% in size
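HEK-293-derived GP2 cells expressing PTHR1 and a GloSensor cAMP reporter, 3,000/well, plated overnight, given luciferin plus IBMX (each 0.5 mM as added) for 1 h at 37 °C, then compound for 1 h at 37 °C. Luminescence was read after 15 min at room temperature.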
TSHR antag: human thyrotropin receptor antagonism. activity change, negative = inhibition, % at 11.5 µM. 330,000 tested, 0.2% active. P16473. TSHR-expressing cells, TSH-stimulated cAMP HTRF, 2 h; active compounds read low;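 active = activity change below a set negative limit, meaning inhibition stronger than a set level, cut at about -70% in these data; inconclusive = activity change between two set negative limits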; also: % is scaled to controls: 0 for no effect and ±100 for the full control effect
Target sequence (P16473 whole entry, looked up): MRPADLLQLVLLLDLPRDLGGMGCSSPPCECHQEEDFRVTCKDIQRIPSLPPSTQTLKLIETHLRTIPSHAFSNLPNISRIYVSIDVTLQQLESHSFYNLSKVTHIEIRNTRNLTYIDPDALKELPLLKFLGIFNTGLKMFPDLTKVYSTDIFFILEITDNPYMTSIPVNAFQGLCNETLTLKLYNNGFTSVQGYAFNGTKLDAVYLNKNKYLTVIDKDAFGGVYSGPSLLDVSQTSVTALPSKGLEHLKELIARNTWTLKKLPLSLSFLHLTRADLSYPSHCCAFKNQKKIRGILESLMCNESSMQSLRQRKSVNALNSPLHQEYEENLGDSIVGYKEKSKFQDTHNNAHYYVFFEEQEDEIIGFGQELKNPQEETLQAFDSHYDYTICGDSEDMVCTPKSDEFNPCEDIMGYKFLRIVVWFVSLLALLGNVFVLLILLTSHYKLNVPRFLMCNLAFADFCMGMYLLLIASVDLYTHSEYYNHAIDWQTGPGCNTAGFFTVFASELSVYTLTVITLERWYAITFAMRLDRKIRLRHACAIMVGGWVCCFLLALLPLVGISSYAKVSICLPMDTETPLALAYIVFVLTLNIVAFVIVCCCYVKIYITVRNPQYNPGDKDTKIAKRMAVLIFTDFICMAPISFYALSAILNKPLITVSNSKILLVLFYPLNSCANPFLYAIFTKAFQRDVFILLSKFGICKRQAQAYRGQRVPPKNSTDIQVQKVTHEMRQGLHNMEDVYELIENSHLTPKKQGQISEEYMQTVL
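Competitive HTRF cAMP read-out (cryptate anti-cAMP antibody, cAMP-d2; 30 min, room temperature) in freshly harvested TSHR cells. Compounds added before TSH at EC80 (4nM final), followed by 2 hours' incubation at 37 deg C.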
NPSR antag: antagonists of human neuropeptide S receptor cAMP signaling | 220,000 tested, 1% active | CHO-NPSR cells, cAMP TR-FRET, antagonist mode | Potency, µM (series often up to 38.3 µM), for inactives: at the highest dose activity change, negative = inhibition, usual class: inhibitors; also: potency is read from the fitted curve at half-maximal effect; % is scaled to controls: 0 for no effect and ±100 for the full control effect; nearly all actives have a fitted effect of over 50% in size
RXFP1 ag: RXFP1 (human) receptor agonism | HEK293T-RXFP1 cAMP TR-FRET, 30 min; response scale: percent of porcine relaxin response, buffer zero | Potency, µM (highest dose often 57.5 µM), for the others: top-dose activation, usual class: activators | 370,000 tested, 0.3% active; also: potency is read from the fitted curve at half-maximal effect; % is scaled to controls: 0 for no effect and ±100 for the full control effect; nearly all actives have a fitted effect of over 60% in size
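Agonist response is measured as cAMP accumulation in an RXFP1-transfected HEK293T line under PDE4 inhibition. Values are scaled between buffer-only and 29 nM porcine relaxin, and EC50s come from standard Hill equation fits.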
* hit, by the source's call; i = inactive; ? = inconclusive; · = no result given; ! = a repeat was not active; [ ] = dose if it differs, or a comment. Unless noted, calls follow the shape of the dose curve; as a rule, active = well fitted curve in the direction sought with a large enough effect; inconclusive = small, poorly fitted or top-dose-only effect, or another doubt; inactive = no such curve, though single readings can be large; an effect the other way counts as inactive or inconclusive.

SMILES | TCR activator | RXFP1 antagonist | PTHR1 ag | TSHR antag | NPSR antag | RXFP1 ag
COc1cc2[nH]c(=S)n(CC3CCCO3)c(=O)c2cc1OC (centres undefined) | -1% | -94* | -5%[57.5 µM] | -10 | -13%[46.1 µM] | 0%
O=C(NCCN1CCCCC1)Nc1cccc(Cl)c1Cl | 4% | -77* | 13% | -3 | · | 3%
Cc1cccc(C)c1-n1cccc1/C=C1/C(=N)N2C(=NC1=O)SN=C2S(C)(=O)=O | -5% | -108* | -32% | -28 | -49% | -2%
OCCNCc1ccc(-c2ccccc2)cc1 | -1%[46.1 µM] | 25 | 2% | 2 | 5% | 0%
O=[N+]([O-])c1ccc(/C=N/N=C/c2ccc([N+](=O)[O-])o2)o1 | -3% | -11 | -39% | 9 | 5µM* | 0%
O=c1[nH]n2c(=O)c3c([nH]c2c1N=Nc1cccc(C(F)(F)F)c1)CCCC3 | 3%[46.1 µM] | 0 | -27% | 6 | 13µM* | 0%
COc1ccc(/C(O)=C2/C(=O)C(=O)N(Cc3cccnc3)C2c2ccncc2)cc1F (centres undefined) | -4% | 10 | i | 5 | 6%[46.1 µM] | 6%
COc1ccc(NC(=O)CSc2ncccn2)cc1S(=O)(=O)N1CCCCC1 | -3% | 7 | 5% | -5 | · | 1%
CC(=O)O[C@@H]1CC2C3CCc4cc(OC(=O)c5ccccc5)ccc4C3CCC2(C)[C@H]1OC(C)=O (some centres undefined) | · | -13 | · | · | · | ·
CCCCS(=O)(=O)N[C@@H](Cc1ccc(OCCCCC2CCNCC2)cc1)C(=O)O | · | -14 | · | · | · | ·
COc1ccc(-c2csc(NC(=S)NC(=O)/C=C/c3ccco3)n2)cc1OC | -2%[46.1 µM] | -17 | -9% | 18 | 1µM* | 2%
CCC(=O)Oc1ccc(C/C(=N\O)c2ccc(O)cc2O)o1 | · | -60* | i | -5 | -28%[46.1 µM] | -1%
COc1cccc(-c2cc(C(=O)NCc3ccco3)c3ccccc3n2)c1 | 5% | -86* | -34% | -13 | · | -2%
CCOc1ccc(/C=C/C(=O)c2cc(Br)ccc(=O)c2O)cc1 | -1%[46.1 µM] | -27 | -59% | ? | -19% | 0%
O=C(CCCn1c(=S)[nH]c2cc3c(cc2c1=O)OCO3)N1CCN(c2ccccc2F)CC1 | 3% | ? | i | 1 | -23%[46.1 µM] | 2%
Cc1ccc(Cn2c(CCNC(=O)C(C)C)nc3ccccc32)cc1 | · | 3 | -21% | · | · | 1%
OC(CNC1CCCc2ccccc21)COc1c(Cl)cccc1Cl (centres undefined) | 2%[46.1 µM] | -63* | i | -3 | 6% | -1%
Cc1cccc(CCN(CC(=O)NC2CCCCC2)C(=O)c2csnn2)c1 | -1% | -7 | -20% | -7 | -10% | 0%
CCOC(=O)c1c(-c2ccccc2)csc1NC(=O)CCN1C(=O)c2ccccc2C1=O | 1%[46.1 µM] | -9 | i | 24 | -14% | -1%
O=C(Nc1ccccc1)Nc1cc(OCC(F)(F)F)cc(OCC(F)(F)F)c1 | -3%[46.1 µM] | -72* | -37% | -38 | ? | 0%
Cc1cc(NC(=O)CSc2nc(-c3ccccc3)c(C#N)c(=O)[nH]2)no1 | · | 0 | i | 24 | 7.9µM* | ?
CCCCCC(=O)O[C@]1(C(C)=O)CC[C@H]2[C@@H]3CCC4=CC(=O)CC[C@]4(C)[C@H]3CC[C@@]21C | 20% | -17 | -15% | -33 | 10µM* | 3%
COc1cc2c(=O)n(Cc3ccccc3Cl)c(=O)n(CC(=O)Nc3ccccc3)c2cc1OC | · | · | -15% | · | · | 7%
CC(C)Oc1cccc(C(=O)C2CCCN(Cc3cnc(N4CCOCC4)s3)C2)c1 (centres undefined) | 2% | -65* | -15% | -21 | 8% | 2%
CCOc1ccc(CNC(=O)c2ccc3nc(Cc4ccc(OC)cc4)oc3c2)cc1OC | · | · | -17% | · | · | 2%
SMILES | TCR activator | RXFP1 antagonist | PTHR1 ag | TSHR antag | NPSR antag | RXFP1 ag
CCc1ccc(CN(Cc2ccco2)C(=O)COc2ccc(Cl)cc2C)cc1 | · | -69* | i | · | · | 0%
CCOC(=O)c1cc(C)n(CC2CCC(C(=O)Nc3cccc(C(C)=O)c3)CC2)c1C (centres undefined) | · | 5 | -16% | · | · | -2%
Cc1ccc(-n2nc(C)c3c(C(=O)NCCc4ccc(S(N)(=O)=O)cc4)cc(C)nc32)cc1 | · | -2 | i | · | · | 1%
O=C1NC(=S)N/C1=C\c1ccccc1OCc1ccc(C(=O)O)cc1 | 9% | -2 | i | 2 | 8%[7.67 µM] | 0%
CC1=NN(c2cccc(C(=O)O)c2)C(=O)/C1=C\C=C/c1ccccc1 | 1% | -75* | -40% | -44 | 7.9µM* | 1%
CC(NC(=O)C(=O)N1CCCCC1)C(c1cccs1)N1CCN(Cc2ccccc2)CC1 (centres undefined) | 2% | -66* | -1% | -5 | · | 3%
O=C(C(Br)=Cc1ccccc1)c1ccccc1 | 0% | -91* | -94% | · | · | ·
O=C(N/N=C/c1ccc2c(c1)OCO2)c1cc2ccccc2o1 | 2% | 7 | ? | 0 | 4% | 5%
CCOC(=O)Cn1c(CN2CCN(C(c3ccccc3)c3ccccc3)CC2)nc2c1c(=O)n(C)c(=O)n2C | -2% | -11 | -2% | -6 | 16µM* | 1%
COC(=O)c1ccccc1NC(=O)Cn1cnc2c1c(=O)n(C)c(=O)n2C | 1% | -4 | i | · | · | ·
CC(C)CC(NC(=O)c1ccc(Cl)cc1)C(=O)OCC(=O)c1ccc2c(c1)NC(=O)CO2 (centres undefined) | 0% | -30 | -10% | -8 | 10µM* | 3%
CCCOC(=O)c1c(-c2ccccc2)c(-c2ccccc2)nn(C)c1=O | · | -65* | -23% | · | · | 2%
O=C(c1ccc(F)cc1)C1CCN(CCn2c(=O)[nH]c3ccccc3c2=O)CC1 | 1% | -16 | -45% | -11 | 1.6µM*! | -1%
CCOC(=O)c1sc2nc(CC(=O)OC)nc(N3CCN(c4ccc(OC)cc4)CC3)c2c1C | -3% | -18 | i | -12 | 32µM* | -2%
Cc1cccc(-c2nc3scc(CCNC(=O)c4ccccc4Cl)n3n2)c1 | · | -12 | -25% | · | · | 2%
Oc1ccc(C=Nc2ccc(N3CCOCC3)cc2)c(O)c1 | 4% | -10 | -19% | -21 | -18%[46.1 µM] | -1%
CC1CN(C(=O)N2CCC(C(=O)NCCCc3ccccc3)CC2)c2ccccc2O1 (centres undefined) | · | -2 | -13% | · | · | 1%
CC(=O)c1ccc(N2CCN(C(=O)c3cc(S(=O)(=O)N4CCCCCC4)cn3C)CC2)cc1 | · | · | -35% | · | · | -1%
CC(=O)C1=C(c2ccc(Cl)c(Cl)c2)N(C(C)=O)n2cnnc2S1 | · | -83* | -2% | · | · | 4%

Bioassay records from PubChem BioAssay.
